Sm TGR inh: blocks Schistosoma mansoni thioredoxin glutathione reductase; Potency, µM (series often up to 114 µM), usual class: inhibitors; 360,000 tested, 3% active; AID 485364; purified TGR, DTNB reduction, TNB absorbance 405 nm; Q962Y6; active = well fitted inhibition curve with a large enough effect; inconclusive = small, poorly fitted or top-dose-only effect; inactive = no such curve, though single readings can be large or run the other way; also: nearly all actives have a fitted effect of over 60% in size
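TGR 20 nM + NADPH 100 uM (dispensed conc.), cpd preinc 15 min RT; start with NADPH (500 uM addition) then DTNB (15 mM addition). Kinetic TNB absorbance, 405 nm filter. Four-parameter Hill fit across titration.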
SARS PLpro yeast: blocks SARS-CoV papain-like protease in a yeast assay; S. cerevisiae expressing SARS-CoV PLpro, growth rescue; Potency, µM (titrated, usually from 32.9 µM), actives largely listed as activators; 330,000 tested, 0.19% active; calls by dose curve; also: nearly all actives have a fitted effect of over 55% in size
Numbers stand for hits; i = inactive; ? = inconclusive; nt = not tested or not shown. Sampled rows, rich in hits. Any-hit rate of the full collection: about 3%.

SMILES	Sm TGR inh	SARS PLpro yeast
COc1ccc(NS(=O)(=O)c2ccc3c(c2)[C@H]2C=CC[C@H]2[C@@H](c2ccc(C(=O)O)cc2)N3)cc1	?	i
Cc1ccc(C(C(=O)NC2CCCC2)N(Cc2cccnc2)C(=O)c2snc(C(N)=O)c2N)o1 (stereo not drawn)	45µM	i
Cc1cccc(-n2c(=O)c3ccccc3n(Cc3ccccc3)c2=O)c1	i	nt
Cc1cc(/C=N/NC(N)=S)c(C)n1-c1cccc(Cl)c1	i	i
Cc1nc(=O)c(-c2ccccc2)c(C)n1-c1cccc(C(=O)O)c1	i	i
COc1ccc(Cn2c(CNS(=O)(=O)c3ccc(C)c(C)c3)nc3cccnc32)cc1	i	nt
CC[N+]1(C)CCC(=C2c3ccccc3CC(=O)c3sccc32)CC1 (stereo not drawn)	i	i
CN(C)c1ccc(-c2nc(-c3ccco3)no2)cc1[N+](=O)[O-]	i	nt
CCN(c1ccc(C)cc1)S(=O)(=O)c1nnc(NC(=O)C2CCCCC2)s1	i	nt
CCc1ccc2nc(N(Cc3cccnc3)C(=O)c3cccs3)sc2c1	i	nt
Oc1ccc(N2Cc3ccccc3C2)cc1	22µM	i
c1ccc(Nc2ccccc2)cc1	i	i
COc1ccccc1CCNC(=O)C(=O)NCC(c1ccco1)S(=O)(=O)c1ccc(C)cc1 (stereo not drawn)	14.1µM	nt
COc1cc(NC(=O)N2CCN(c3cc(-c4noc(C)n4)ccc3C)CC2)cc(OC)c1OC	i	nt
CC1(N2CCOCC2)CC2(O)C(=[N+]1[O-])CCc1c2no[n+]1[O-] (stereo not drawn)	32µM	i
Cc1ccc(C)c(NC(=O)C(=O)NCC(c2cccnc2)N2CCN(c3ccc(F)cc3)CC2)c1 (stereo not drawn)	i	nt
CC1(C(=O)NC2CCCCC2)Cc2ccccc2C(=O)N1Cc1ccc(Cl)cc1 (stereo not drawn)	i	nt
O=C(/C=C/c1ccco1)N(Cc1ccc(Cl)cc1)C1CCS(=O)(=O)C1 (stereo not drawn)	3.2µM	i
COc1ccccc1CNc1ccc(-c2nc(-c3ccncc3)no2)cc1[N+](=O)[O-]	i	nt
O=C1CC(N2CCCc3ccccc32)C(=O)N1c1ccccc1 (stereo not drawn)	25µM	i
CSc1nnc(N2C(=O)C(O)=C(C(=O)c3ccco3)C2c2cccc(Cl)c2)s1 (stereo not drawn)	8.9µM	i
CC(C)(C)OC(=O)N1CC=C2C(C#N)=C(N)C(C#N)(C#N)[C@H](c3cccnc3)[C@H]2C1	35.5µM	i
COc1cccc(CNC(=O)CN2C(=O)CSc3c2c(C)nn3-c2ccccc2)c1	i	nt
O=C(OCC1CCCO1)c1ccc2c(c1)N(Cc1cccc(Cl)c1)C(=O)c1ccccc1S2(=O)=O (stereo not drawn)	i	nt
O=C(C1=C(O)C(=O)N(c2ncccn2)C1c1ccc(Cl)c(Cl)c1)c1ccco1 (stereo not drawn)	?	i
SMILES	Sm TGR inh	SARS PLpro yeast
Cc1ccc(C(=O)Nc2nnc(CC(=O)N/N=C/c3ccncc3)s2)cc1	i	i
COc1ccc(N2CC(NC(=O)c3ccc(S(=O)(=O)N4CCOCC4)cc3)CC2=O)cc1 (stereo not drawn)	i	nt
CCOC(=O)C1Nc2ccc(C(=O)O)cc2C2C=CCC12 (stereo not drawn)	?	i
COc1ccc(-n2nc3c(c2NC(=O)CCCCl)CSC3)cc1	i	i
Fc1ccccc1-c1cc2ncccc2cn1	32µM	i
CCOC(=O)c1cc(-c2ccc(OC)c(S(=O)(=O)NC3CCCCC3)c2)on1	i	nt
O=C1/C(=C\c2ccco2)CCC/C1=C\c1ccco1	1.4µM	i
Cc1noc2ncnc(N3CCCC(C(=O)Nc4cccc(C(F)(F)F)c4)C3)c12 (stereo not drawn)	i	nt
O=C(CCCCn1c(=O)c2ccccc2n(Cc2ccccc2F)c1=O)NCc1ccccc1Cl	i	nt
CCc1ccccc1NC(=O)COC(=O)c1cn(CC)c2nc(C)ccc2c1=O	i	nt
O=C(/C=C/c1ccc(Cl)cc1)N(Cc1ccccc1)C1CCS(=O)(=O)C1 (stereo not drawn)	i	i
O=C(Nc1ccccc1)N1CCC(n2c(=O)[nH]c3ccccc32)CC1	i	i
CCc1ccc(NC(=O)Cn2cc(S(=O)(=O)c3ccc(F)cc3)c(=O)c3cc(OC)ccc32)cc1	i	nt
CCOC(=O)C1CCCN(C(=O)CSCc2ccccc2)C1 (stereo not drawn)	i	i
Cc1ccn2c(Nc3ccc4c(c3)OCO4)c(-c3ccc(C)o3)nc2c1	i	nt
CCCOc1ccc(C(=O)N(Cc2ccccc2Cl)C2CCS(=O)(=O)C2)cc1 (stereo not drawn)	i	nt
O=C1/C(=C/c2ccco2)Cc2ccccc21	i	i
N#CC(C#N)=Cc1ccc(-c2ccccc2F)o1	4µM	i
COC(=O)c1cn[nH]c1NC(=S)Nc1ccc(C)cc1Cl	i	i
CC[N+](CC)(CC)CCCCOc1ccc2c(c1)C(=O)c1cc(OCCCC[N+](CC)(CC)CC)ccc1-2	20µM	i
COC(=O)c1ccc(N2C(=O)CC(N3CCC(n4c(=O)[nH]c5ccccc54)CC3)C2=O)cc1 (stereo not drawn)	35µM	i
COc1ccc(C(C)=O)cc1COC(=O)c1cc(C)nc2ccccc12	3.5µM	i
COc1ccc(OC)c(S(=O)(=O)Nc2ccc(Oc3ccccc3)cc2)c1	i	i
Cc1ccc(OCC(=O)Nc2cccc(O)c2)cc1C	i	?
CCc1ccc(NC(=O)CSc2ccc3nnc(CCNS(=O)(=O)c4ccc(OC)cc4)n3n2)cc1	i	nt
SMILES	Sm TGR inh	SARS PLpro yeast
CC(C)c1nc(N2CCN(C(=O)c3ccco3)CC2)c2c3c(sc2n1)CCCC3	28.2µM	i
CC(=O)c1ccc(S(=O)(=O)N2Cc3ccccc3CC2C(=O)O)cc1 (stereo not drawn)	11µM	i
COc1ccc(CSC(=N)N)cc1[N+](=O)[O-]	i	i
COC(=O)CC1Oc2ccccc2-n2cc(-c3ccc(Cl)cc3)nc21 (stereo not drawn)	i	nt
CCCCn1c(O)c(C(CC)=NCCN2CCOCC2)c(=O)[nH]c1=O	18µM	i
CC1(C)CC2(CC(c3ccccc3F)c3ccc(O)c(O)c3O2)NC(=S)N1 (stereo not drawn)	1.1µM	i
O=C(NCCc1ccc(Cl)cc1)C(=O)NCC(c1cccs1)S(=O)(=O)c1cccs1 (stereo not drawn)	25.1µM	nt
CCN1c2ccccc2-c2nc(SCC(=O)Nc3cccc(C(F)(F)F)c3)ncc2S1(=O)=O	i	nt
Cc1ccccc1/C=N/Nc1nc2ccccc2[nH]1	i	i
CN(C)C1(CNC(=O)COc2cccc(Cl)c2)CCCCC1	i	nt
COc1ccc(OCCOc2cccc(C=C3C(=O)NC(=O)NC3=O)c2)cc1	11µM	i
CN(C)c1ccc(CNC(=O)C2CCN(C(=O)c3ccc(-n4ccc5ccccc54)s3)CC2)cc1	i	nt
Cc1ccc(C(=O)COC(=O)C(Cc2c[nH]c3ccccc23)NC(=O)c2ccc(C(C)(C)C)cc2)cc1 (stereo not drawn)	11µM	nt
O=C1CC(N2CCN(c3ccc(Cl)cc3)CC2)C(=O)N1c1ccccc1 (stereo not drawn)	?	i
CS(=O)(=O)c1ccc(C(=O)OCc2nnc(-c3ccccc3)o2)cc1[N+](=O)[O-]	1.4µM	i
CC(CNC(=O)Cn1c(-c2cccs2)cc2cc(Cl)ccc21)c1ccccc1 (stereo not drawn)	i	nt
O=C(CCl)NNC(=O)c1c(O)c2ccccc2[nH]c1=O	14µM	i
COc1ccccc1CNC(=O)CCCn1nc(C)c2sc3ccccc3c2c1=O	i	nt
CN(Cc1ccccc1)C(=O)C1CCN(S(=O)(=O)c2ccc3c(c2)oc(=O)n3C)CC1	i	nt
Cc1ccc(-n2ncc3c(NCCc4ccccc4)ncnc32)cc1	i	nt
Cc1cccc(C)c1-n1c(C)cc(/C=N/NC(N)=S)c1C	i	10µM
CC[N+](CC)(CC)CCOc1ccc(/C=C/c2ccccc2)cc1	?	i
COc1cc(N=c2ssnc2Cl)cc(OC)c1	79µM	i
CC1CC=C2C(C#N)=C(N)C(C#N)(C#N)C(c3cccs3)C2C1 (stereo not drawn)	50µM	i
COc1ccc(C2=CC(=O)C[C@H](c3ccc(OC)cc3)C2)cc1	i	i
CCC(=O)N1CCc2cc(Br)cc(S(=O)(=O)CCC(=O)NCc3ccc(F)cc3)c21	i	nt
Cc1nc(SCc2ccc(O)c([N+](=O)[O-])c2)c([N+](=O)[O-])[nH]1	40µM	i
O=C(NCc1ccccc1Cl)c1ccccc1NC(=O)c1nsc2ccccc12	i	nt
